Measured values from PubChem BioAssay (NCATS).
Where “and” joins values, the source holds several entries; their conditions need not be identical. Identical values can stand only once. Inconclusive results are not listed. A call without a number means that no potency is given here. Where a structure was tested more than once in an assay, its records may differ in their call. Values without a mark were called inactive. Calls of active or inactive are those of the source. The call rests on the fitted dose curve; in most records, active means well fitted curve in the direction sought with a large enough effect; inconclusive means small, poorly fitted or top-dose-only effect, or another doubt; inactive means no such curve, though single readings can be large; an effect the other way counts as inactive or inconclusive.

Legend:
[1] = Viability qHTS for spleen associated tyrosine kinase inhibitor (SYKi) drug resistant MV4-11 cells (AID 1963824); further: nearly all actives have a fitted effect of over 35% in size
Summary of the method: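 CellTiter-Glo luminescence, read 10 min after reagent addition, reports viability after a 72 hr compound exposure. Cells are an MV4-11 line made resistant to SYK inhibition, seeded at 500 per well onto compound-containing plates.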

[2] = Quantitative highthroughput screen to assess conditional lethalithy of NOMO1 cells grown in RPMI1640 with untreated serum (RPMI+s) (AID 1963876); further: nearly all actives have a fitted effect of over 35% in size
Summary of the method: (§1)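 Each medium arm—HPLM with 10% dialyzed FBS, or RPMI1640 with 5 mM glucose and 10% untreated or dialyzed FBS—was screened against an 11-point, 3-fold compound titration for 48 h at 37 °C, with CellTiter-Glo luminescence as endpoint.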

[3] = Quantitative highthroughput screen to assess conditional lethalithy of NOMO1 cells grown in RPMI1640 with dialyzed fetal bovine serum (RPMI+ds) (AID 1963877); further: nearly all actives have a fitted effect of over 30% in size; on Viability: series mostly up to about 46 µM
Summary of the method: as §1

[4] = Quantitative highthroughput screen to assess conditional lethalithy of NOMO1 cells grown in Human Plasma-Like Medium with dialyzed fetal bovine serum (HPLM+ds) (AID 1963878); further: nearly all actives have a fitted effect of over 35% in size
Summary of the method: as §1

[5] = Quantitative highthroughput screen to assess conditional lethalithy of P12 Ichikawa cells grown in RPMI1640 with dialyzed fetal bovine serum (RPMI+ds) (AID 1963880); conditions: Potency: P12-Ichikawa viability; further: nearly all actives have a fitted effect of over 35% in size
Summary of the method: as §1

[6] = Quantitative highthroughput screen to assess conditional lethalithy of P12 Ichikawa cells grown in RPMI1640 with untreated serum (RPMI+s) (AID 1963881); conditions: Potency: viability; further: nearly all actives have a fitted effect of over 35% in size; on Viability: series mostly up to about 46 µM
Summary of the method: as §1

[7] = Quantitative highthroughput screen to assess conditional lethalithy of SEM cells grown in Human Plasma-Like Medium with dialyzed fetal bovine serum (HPLM+ds) (AID 1963882); further: nearly all actives have a fitted effect of over 35% in size; on Viability: series mostly up to about 46 µM
Summary of the method: as §1

[8] = Quantitative highthroughput screen to assess conditional lethalithy of SEM cells grown in RPMI1640 with unreated serum (RPMI+s) (AID 1963883); further: nearly all actives have a fitted effect of over 35% in size
Summary of the method: as §1

[9] = Cellular viability qHTS for adrenocortical cancer (ACC) cell line SW-13 (AID 1963989); conditions: SW-13 ACC cells viability, CellTiter-Glo, 48 h; activity (max response): stronger effect = lower value; further: nearly all actives have a fitted effect of over 65% in size;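 on activity (max response): cells grown in serum-free medium with ITS supplement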
Summary of the method: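 SW-13 cells in ITS-supplemented serum-free DMEM were plated overnight, then exposed for 48 h at 37C to compound titrations (up to 46 uM final). Viability was read by CellTiter-Glo luminescence; four-parameter logistic fits gave IC50 and efficacy.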

[10] = Cellular viability qHTS for adrenocortical cancer (ACC) cell line NCI-H295R (AID 1963990); further: nearly all actives have a fitted effect of over 60% in size
Summary of the method: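 Luminescent ATP read-out (CellTiter-Glo, 20 min RT) after 48 h drug exposure of NCI-H295R cells; a titration up to 46 uM final. Data normalized to doxorubicin (100% inhibition) and DMSO (0%); 4-parameter fit gives IC50, max response.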

[11] = Quantitative highthroughput screen to assess conditional lethalithy of P12 Ichikawa cells grown in Human Plasma-Like Medium with dialyzed fetal bovine serum (HPLM+ds) (AID 1963879); conditions: Potency: viability; further: nearly all actives have a fitted effect of over 35% in size; on Viability: series mostly up to about 46 µM
Summary of the method: as §1

[12] = Quantitative highthroughput screen to assess conditional lethalithy of SEM cells grown in RPMI1640 with dialyzed fetal bovine serum (RPMI+ds) (AID 1963884); further: nearly all actives have a fitted effect of over 35% in size; on Viability: series mostly up to about 46 µM
Summary of the method: as §1
Potency means the concentration at half of the fitted maximal effect.

Compound | Potency [1] | viability, % of control [1] | Potency [2] | Potency [3] | Potency [4] | Potency [5] | Potency [6] | Potency [7] | Potency [8] | activity (max response) [9] | activity change, negative = viability loss [10] | Potency [11] | Potency [10] | Potency [12] | Potency [9]
Cn1c(CNc2ccc(C(=N)N)cc2)nc2cc(C(=O)N(CCC(=O)O)c3ccccn3)ccc21 | 4.11 µM (active) | 94.3% [at 0.588 µM] | inactive | inactive | inactive | inactive | inactive | inactive | inactive | 9.7% | 15.5% [at 0.587 µM] | – | – | – | –
CN1CCC(=C2c3ccccc3C=Cc3ccccc32)CC1 | 18.8 µM (active) | – | inactive | inactive | inactive | inactive | inactive | inactive | inactive | – | – | inactive | 3.98 µM (active) | – | –
CC(C)c1nn(-c2c(Cl)cccc2Cl)c2nc(Cc3ccc(OCCO)cc3)[nH]c(=O)c12 | 0.0206 µM (active) | – | 0.118 µM (active) | 0.105 µM (active) | 0.118 µM (active) | 0.148 µM (active) | 0.148 µM (active) | 0.105 µM (active) | – | – | – | 0.166 µM (active) | 0.1 µM (active) | 0.148 µM (active) | 0.0501 µM (active)
CN(CCOc1ccc(CC2SC(=O)NC2=O)cc1)c1ccccn1 (centres undefined) | 13.3 µM (active) | – | inactive | inactive | inactive | inactive | inactive | inactive | – | -2.77% and -12.8% | – | inactive | inactive | inactive | –
CCCCc1ccc(NS(=O)(=O)c2ccc(C)c(C(=O)N3CCN(c4cccc(C)c4C)CC3)c2)cc1 | 42.8 µM (active) | – | inactive | inactive | inactive | inactive | inactive | inactive | inactive | – | – | inactive | 44.7 µM (active) | inactive | –
NS(=O)(=O)c1cc2c(cc1Cl)NC=NS2(=O)=O | inactive | – | inactive | inactive | inactive | inactive | inactive | inactive | inactive | 2.09% and 0.632% | – | inactive | inactive | – | –
C[C@@]12O[C@@H](C[C@]1(O)CO)n1c3ccccc3c3c4c(c5c6ccccc6n2c5c31)CNC4=O | 0.0074 µM (active) | – | 1.32 µM (active) | 1.32 µM (active) | 0.833 µM (active) | 0.833 µM (active) | 0.662 µM (active) | 0.166 µM (active) | 0.0469 µM (active) | – | – | 0.935 µM (active) | 3.98 µM (active) | 0.105 µM (active) | 2.82 µM (active)
CN(C)CC(=O)N1CCC(c2ccc(NC(=O)c3ncc(C#N)[nH]3)c(C3=CCCCC3)c2)CC1 | 41.1 nM (active) and 148 nM (active) | – | inactive | inactive | inactive | inactive | inactive | – | – | – | – | inactive | – | – | –
Cc1cc(N2CCN(C(=O)Oc3ccc(-c4ccccc4)cn3)CC2)c2ccccc2n1 | 5.8 µM (active) | – | – | – | – | – | – | – | – | – | – | – | – | – | –
Cc1ccccc1C(=O)Nc1ccc(C(=O)N2CCCC(O)c3cc(Cl)ccc32)c(C)c1 (centres undefined) | 20.9 µM (active) | – | inactive | inactive | inactive | inactive | inactive | inactive | inactive | – | – | inactive | 16.4 µM (active) | inactive | –
CO[C@H]1C[C@@H]2CC[C@@H](C)[C@@](O)(O2)C(=O)C(=O)N2CCCC[C@H]2C(=O)O[C@H]([C@H](C)C[C@@H]2CC[C@@H](OP(C)(C)=O)[C@H](OC)C2)CC(=O)[C@H](C)/C=C(\C)[C@@H](O)[C@@H](OC)C(=O)[C@H](C)C[C@H](C)/C=C/C=C/C=C/1C | 3.72 µM (active) | – | – | – | – | – | – | – | – | – | – | – | – | – | –
O=c1[nH]nc(Sc2ncc([N+](=O)[O-])s2)n1-c1ccc2c(c1)OCCO2 | 2.35 µM (active) | – | 9.35 µM (active) | 8.33 µM (active) | 9.35 µM (active) | 9.35 µM (active) | 8.33 µM (active) | 8.33 µM (active) | 7.43 µM (active) | – | – | 14.8 µM (active) | 6.31 µM (active) | 8.33 µM (active) | 17.8 µM (active)
CC1=C(C(=O)O)N2C(=O)[C@@H](NC(=O)[C@H](N)C3=CCC=CC3)[C@H]2SC1 | inactive | – | inactive | inactive | inactive | inactive | inactive | inactive | inactive | -13.1% | – | inactive | inactive | inactive | –
C=C1CCC2C(C)(C(=O)O)CCCC2(C)C1CCC(C)CC(=O)O (centres undefined) | 4.53 µM (active) | – | – | – | – | – | – | – | – | – | – | – | – | – | –
NC(=O)c1ccc(-c2nc(-c3ccc4c(c3)OCO4)c(-c3ccccn3)[nH]2)cc1 | 11.6 µM (active) | – | inactive | inactive | inactive | inactive | inactive | inactive | inactive | -5.02% | – | inactive | inactive | – | –
COc1ccc(C2(O)CCC(N3CC[C@@H](NC(=O)CNC(=O)c4cccc(C(F)(F)F)c4)C3)CC2)cn1 (some centres undefined) | inactive | – | – | – | – | – | – | – | – | – | – | – | – | – | –
C=Cc1c(C)c2cc3nc(cc4[nH]c(cc5nc(cc1[nH]2)C(C)=C5CCC(=O)O)c(CCC(=O)OC)c4C)[C@@]1(C)C3=CC=C(C(=O)OC)[C@H]1C(=O)OC | 7.42 µM (active) | – | 14.8 µM (active) | 13.2 µM (active) | 14.8 µM (active) | inactive | 14.8 µM (active) | inactive | inactive | – | – | inactive | – | inactive | –
